This note sets out measurements from PubChem BioAssay.

Active and inactive are the calls of the source.

In assay [1] the test system is Plasmodium falciparum Sir2 (PF13_0152, Sir2A). Description: Plasmodium falciparum Sir2A binding compounds – biochemical, small-molecule microarray, 635 nm fluorescence, primary screen (AID 1098).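 Also: score merges spot fluorescence intensity with its signal-to-noise ratio.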 Particulars: fluorescence 635 nm, higher = more signal.
A short description of assay [2]: probe aDKK1 binding to arrayed compounds – biochemical, biotinylated probe, 635/667 nm fluorescence, primary screen (AID 1099).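 Also: score merges 667nm spot fluorescence with signal to noise across triplicate slides; reference of the scale not given here.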 The following applies: small-molecule microarray, higher = more signal.
Assay [3] is described as follows: probe aCHRDL2 binding to arrayed compounds – biochemical, biotinylated probe, 635/667 nm fluorescence, primary screen (AID 1100). Particulars: small-molecule microarray, higher = more signal.
Assay [4] in a line: change in splice reporter luminescence, either direction, cell-based, HEK293, spliceosome inhibition project, primary screen (AID 1101).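 Also: HEK293 cells carrying a splicing-competent luciferase reporter gene; test concentration not given here.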 Particulars: HEK293 splicing luciferase reporter, 24 h, higher = more signal, called active from +8 up or from −8 down. A general note: In a reporter assay the amount or activity of a reporter protein is the signal.
For assay [5], the target named is Fibroblast growth factor 10 (Homo sapiens) (UniProt O15520). Briefly: compounds binding fibroblast growth factor 10 – biochemical, small-molecule microarray, 635 nm fluorescence, primary screen (AID 1102). The following applies: FGF10 binding, fluorescence 635 nm, higher = more signal.
Sequence of Fibroblast growth factor 10 (Homo sapiens) (O15520 whole entry, looked up): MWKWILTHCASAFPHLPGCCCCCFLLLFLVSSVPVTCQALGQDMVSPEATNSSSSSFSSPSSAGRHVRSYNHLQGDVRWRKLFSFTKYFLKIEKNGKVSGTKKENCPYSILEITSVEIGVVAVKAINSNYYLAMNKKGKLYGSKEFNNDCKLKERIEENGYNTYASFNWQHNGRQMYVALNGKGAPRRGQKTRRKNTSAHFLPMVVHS
The test system of assay [6] is glycogen synthase kinase-3 (GSK3A per assay name; protocol says GSK3B). Description: compounds binding glycogen synthase kinase-3 – biochemical, small-molecule microarray, 635 nm fluorescence, GSK3A, primary screen (AID 1103). Also: the record names both GSK3A and GSK3B. Particulars: fluorescence 635 nm, higher = more signal.
Assay [7] deals with Epidermal growth factor receptor (Homo sapiens) (UniProt P00533). Description: compounds binding epidermal growth factor receptor – biochemical, small-molecule microarray, 635 nm fluorescence, primary screen (AID 1104).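 Also: score merges 667 nm emission intensity with spot signal to noise over triplicate slides.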 Particulars: EGFR binding, higher = more signal.
Sequence of Epidermal growth factor receptor (Homo sapiens) (P00533 whole entry, looked up): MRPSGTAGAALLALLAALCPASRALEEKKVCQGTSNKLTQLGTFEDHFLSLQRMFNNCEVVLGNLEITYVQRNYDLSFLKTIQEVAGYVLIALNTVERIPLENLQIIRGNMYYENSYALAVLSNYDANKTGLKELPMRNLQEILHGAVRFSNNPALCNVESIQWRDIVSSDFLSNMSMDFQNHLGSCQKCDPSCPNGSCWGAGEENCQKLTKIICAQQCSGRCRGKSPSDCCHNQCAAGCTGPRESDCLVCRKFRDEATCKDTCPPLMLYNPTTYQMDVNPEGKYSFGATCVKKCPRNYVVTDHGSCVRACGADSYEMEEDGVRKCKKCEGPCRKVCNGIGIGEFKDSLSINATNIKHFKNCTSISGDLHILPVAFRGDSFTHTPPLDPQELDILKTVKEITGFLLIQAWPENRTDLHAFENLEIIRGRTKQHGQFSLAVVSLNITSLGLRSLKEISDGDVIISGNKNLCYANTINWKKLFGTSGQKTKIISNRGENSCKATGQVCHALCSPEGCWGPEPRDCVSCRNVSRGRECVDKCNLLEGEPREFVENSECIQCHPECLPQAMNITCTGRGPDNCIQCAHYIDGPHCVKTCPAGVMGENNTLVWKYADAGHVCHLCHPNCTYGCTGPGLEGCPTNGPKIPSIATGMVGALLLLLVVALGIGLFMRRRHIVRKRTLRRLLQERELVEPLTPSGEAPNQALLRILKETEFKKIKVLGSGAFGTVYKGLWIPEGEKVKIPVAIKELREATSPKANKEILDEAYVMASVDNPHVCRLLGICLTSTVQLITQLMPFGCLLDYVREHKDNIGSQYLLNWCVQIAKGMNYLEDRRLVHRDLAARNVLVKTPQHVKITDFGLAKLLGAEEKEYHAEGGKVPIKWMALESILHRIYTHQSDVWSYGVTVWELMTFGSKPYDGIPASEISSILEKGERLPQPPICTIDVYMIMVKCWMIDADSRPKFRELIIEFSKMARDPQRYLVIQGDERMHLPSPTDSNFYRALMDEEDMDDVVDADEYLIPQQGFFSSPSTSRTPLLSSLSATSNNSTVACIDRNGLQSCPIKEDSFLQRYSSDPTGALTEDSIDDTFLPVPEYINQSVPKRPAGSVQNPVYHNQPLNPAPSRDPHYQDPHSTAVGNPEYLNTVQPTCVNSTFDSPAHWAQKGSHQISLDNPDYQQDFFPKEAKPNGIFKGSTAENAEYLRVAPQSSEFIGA
Assay [8] concerns the target Follistatin-related protein 3 (Homo sapiens) (UniProt O95633). Description: compounds binding follistatin-related protein 3 – biochemical, small-molecule microarray, 635 nm fluorescence, primary screen (AID 1105).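 Also: score merges emission near 667 nm and signal to noise per printed spot across three slides.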 Particulars: FSTL3 binding, higher = more signal.
The target of assay [9] is Dickkopf-related protein 1 (Homo sapiens) (UniProt O94907). Description: small molecules binding DKK1 protein – biochemical, small-molecule microarray, 635 nm fluorescence scan, primary screen (AID 1106).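 Also: score merges emission near 667 nm with signal to noise over three replicate slides.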 Particulars: higher = more signal.
Sequence of Dickkopf-related protein 1 (Homo sapiens) (O94907 whole entry, looked up): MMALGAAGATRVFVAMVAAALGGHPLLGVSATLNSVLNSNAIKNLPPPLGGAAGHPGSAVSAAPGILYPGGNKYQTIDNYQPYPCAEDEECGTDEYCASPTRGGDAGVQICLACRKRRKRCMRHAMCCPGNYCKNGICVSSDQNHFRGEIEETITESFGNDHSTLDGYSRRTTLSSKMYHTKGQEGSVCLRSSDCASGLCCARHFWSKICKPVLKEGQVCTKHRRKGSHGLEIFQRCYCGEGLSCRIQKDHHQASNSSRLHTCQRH
Assay [10] relates to Inhibin beta A chain (activin A). Briefly: small molecules binding activin A – biochemical, small-molecule microarray, 635 nm fluorescence scan, primary screen (AID 1107).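 Also: mouse activin A protein probed at 4.33 µg/mL on printed slides; score merges bound-protein fluorescence near 667 nm with spot signal-to-noise.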 Particulars: INHBA, higher = more signal.

Sequence of Follistatin-related protein 3 (Homo sapiens) (O95633 whole entry, looked up): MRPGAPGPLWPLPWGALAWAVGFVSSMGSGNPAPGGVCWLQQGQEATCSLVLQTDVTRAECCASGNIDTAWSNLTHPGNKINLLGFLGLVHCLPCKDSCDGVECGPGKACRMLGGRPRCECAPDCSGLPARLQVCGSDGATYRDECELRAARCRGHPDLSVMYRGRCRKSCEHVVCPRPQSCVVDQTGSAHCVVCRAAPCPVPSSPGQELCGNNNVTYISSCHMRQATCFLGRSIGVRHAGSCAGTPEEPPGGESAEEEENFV

Regarding `C=C(COC)/C(=C/C[C@H](OC(=O)c1ccncc1)c1ccccc1OCCO)c1cnc2ccccc2c1`, the composite z-score is 1.32 in [1]; 0.29 in assay [2]; -0.627 in assay [3]; 1.45 in assay [5]; 1.32 in assay [6]; 0.788 in assay [7]. In addition, the composite z-score in [8] turned out to be 1.48; in assay [9] it was 0.864; in assay [10], 1.54. Besides, in assay [4], the z-score is 0.321 (inactive).

In the case of `CC(=O)NCCCC[C@@H]1NC(=O)[C@H]2C[C@@H](C(=O)NCCCC[N+](C)(C)C)[C@@H](c3cccc(OCCO)c3)N2C1=O`, the composite z-score is 0.0726 in [1]; 0.186 in [2]; -0.201 in assay [3]; 1.37 in assay [5]; 0.536 in assay [6]; 1.17 in [7]. The composite z-score is 1.54 in assay [8], 1.83 in assay [9] and -0.416 in assay [10]. Also, the z-score in [4] was -0.307 (inactive).

Regarding `O=C1NC(=O)C2C1C=CC(C(O)CCc1ccccc1)N2Nc1ccc(Cl)cc1Cl` (stereo not given), the composite z-score in [1] was 0.187; in assay [2] it was 1.39; in assay [3] it was 1.29; in assay [5], 0.265; in assay [6], 0.107; in [7], -0.973. Further, the composite z-score in assay [8] was 0.195; in assay [9], -0.743; in [10], 1.28. Also, the z-score in assay [4] was 1.5 (inactive).

In the case of `COc1cc2c(cc1OC)CN(C(=O)[C@@H]1[C@H]3C(=O)O[C@H](c4ccccc4)[C@H](c4ccccc4)N3[C@H](c3ccc(OCCO)cc3)[C@@]13C(=O)Nc1ccccc13)CC2`, the composite z-score is 1.41 in assay [1]; 0.0269 in assay [2]; 0.0159 in [3]; 1.4 in [5]; 1.17 in assay [6]; 0.399 in [7]. Also, the results for the composite z-score in assay [8], in [9] and in [10] were 1.07, 0.343 and 0.508, respectively. Moreover, the z-score in [4] was 0.576 (inactive).

`COC(=O)Cn1c(C(=O)N(C)C)cc2c1C[C@H]1CN(C(=O)c3ccccc3)[C@@](Cc3ccc(F)cc3)(C(=O)OC)[C@@H]21`: the composite z-score in assay [1] was 0.441; in assay [2], 0.903; in assay [3] it was 0.823; in assay [5], 1.33; in [6] it was -0.367; in [7], 0.404. Besides, the composite z-score in assay [8] is 0.139; in assay [9], -0.0283; in [10] it was 0.65. Also, the z-score in assay [4] was -0.233 (inactive).

With `COC(=O)c1ccc([C@H](NC(=O)c2ccco2)[C@]2(C)C[C@H]2C2CCCCC2)cc1`, the composite z-score was -1.05 in [1]; 0.642 in assay [2]; 1.06 in [3]; -0.32 in assay [5]; -1.22 in assay [6]; -0.808 in [7]. The composite z-score in [8] was -1.03; in assay [9] it was -1.09; in [10], 0.447. Besides, in assay [4], the z-score is 2.43 (inactive).

On to `Cc1cc(C)cc(N2C(=O)CSC2c2cccc([N+](=O)[O-])c2)c1` (stereo not given), for which the composite z-score in [1] turned out to be 1.13; in assay [2] it was 0.94; in assay [3], 0.398; in [5] it was 1.15; in assay [6], 1.29; in assay [7], 0.279. Moreover, the composite z-score in [8] is 1.35; in [9], 0.905; in [10] it was -0.639. Further, in assay [4], the z-score was 1.07 (inactive).

As for `[N-]=[N+]=NCc1ccccc1[C@@H]1OC(c2ccc(OCCCO)cc2)=N[C@]1(CCS(=O)(=O)c1ccccc1)C(=O)NCC(O)CO` (stereo not given in full), the composite z-score is 1.46 in assay [1]; 0.76 in assay [2]; 1.03 in [3]; 1.22 in assay [5]; -0.323 in assay [6]; -0.0077 in [7]. Further, the results for the composite z-score in [8], in assay [9] and in assay [10] were 0.6, -0.227 and 0.736, respectively. Also, the z-score in [4] was -1.33 (inactive).

In the case of `COC(=O)[C@@]1(Cc2ccc(F)cc2)[C@H]2c3cc(C(=O)N4CCCC4)n(CCN4CNCC4=O)c3C[C@H]2CN1C(=O)c1ccccc1`, the composite z-score was 1.51 in [1]; 0.845 in assay [2]; 0.82 in [3]; -0.142 in [5]; 1.26 in assay [6]; -0.472 in assay [7]. Besides, the values for the composite z-score in assay [8], in assay [9] and in [10] were 0.131, -1.29 and 0.781, respectively. Also, the z-score in assay [4] was 1.64 (inactive).

With `[N-]=[N+]=NCc1ccccc1C[C@@]1(C(=O)N2CCCCC2)N=C(c2ccc(OCCCO)cc2)O[C@@H]1c1ccccc1`, the composite z-score was 0.884 in [1]; 0.542 in assay [2]; 0.751 in [3]; 0.384 in assay [5]; 0.0635 in assay [6]; -0.451 in assay [7]. Further, the composite z-score was -0.281 in assay [8], -0.849 in assay [9] and 1.05 in assay [10]. Besides, the z-score in assay [4] is -0.422 (inactive).

Turning to `COCCOC(=O)N1C(=O)[C@@]2(c3cc(C#Cc4ccc(OC)cc4)ccc31)[C@H](c1ccc(O)cc1)N1[C@H](c3ccccc3)[C@H](c3ccccc3)OC(=O)[C@H]1[C@@H]2C(=O)N1CCCCCCC1`, the composite z-score in assay [1] was 0.447; in assay [2], 1.81; in assay [3], 1.36; in assay [5], 0.506; in assay [6], -0.151; in [7] it was -0.191. In addition, the values for the composite z-score in assay [8], in assay [9] and in [10] were 0.859, 0.423 and 1.31, respectively. In addition, the z-score in assay [4] is 1.5 (inactive).

Turning to `CC(C)N1C(=O)c2ccccc2[C@@H](C(=O)NC2CC2)[C@@H]1c1ccc(CO)cc1`, the composite z-score in assay [1] was 0.869; in assay [2] it was -0.18; in [3] it was -0.194; in assay [5], -0.114; in assay [6], 0.621; in assay [7], -0.0202. The figures for the composite z-score in [8], in assay [9] and in assay [10] were 0.552, 0.37 and 1.13, respectively. Also, in [4], the z-score is 0.381 (inactive).

Consider `[N-]=[N+]=Nc1ccccc1C[C@]1(C(N)=O)N=C(c2ccc(OCCCO)cc2)O[C@H]1c1ccccc1N=[N+]=[N-]`, for which the composite z-score in assay [1] turned out to be 0.902; in [2] it was 0.504; in assay [3] it was 0.676; in [5], 0.856; in assay [6] it was 0.966; in assay [7], 0.188. The composite z-score is -0.0523 in assay [8], -0.442 in [9] and 1.25 in assay [10]. Further, the z-score in assay [4] was -1.82 (inactive).

With `O=C1C2C=CC(C(O)c3ccc(Br)cc3)N(Nc3ccccc3F)C2C(=O)N1c1ccccc1` (stereo not given), the composite z-score in assay [1] was 0.708; in [2] it was 0.0952; in assay [3], 0.703; in assay [5], 0.118; in assay [6], 0.235; in assay [7], -0.309. Further, the composite z-score in assay [8] was 0.0807; in assay [9], -0.325; in assay [10], 0.404. The z-score in [4] is -1.93 (inactive).

In the case of `COc1ccc(CCN2C(=O)[C@@]3(Cc4ccccc42)c2ccccc2C(=O)N(Cc2ccccc2OC)[C@H]3c2ccc(CO)cc2)cc1`, the composite z-score in [1] is 0.9; in assay [2] it was 0.533; in assay [3] it was 0.406; in assay [5] it was -0.783; in assay [6], -0.49; in assay [7], -0.951. For the same molecule, the figures for the composite z-score in assay [8], in assay [9] and in assay [10] were -1.14, -1.33 and 0.359, respectively. For the same molecule, the z-score in assay [4] is -0.942 (inactive).

As for `CCCCCCc1nc(-c2cc(C)c(OC)c(C)c2)c(C)c2c1[Si](C(C)C)(C(C)C)OC2`, the composite z-score in [1] was -0.17; in [2], 0.101; in assay [3] it was -0.178; in [5] it was -0.722; in [6] it was -0.644; in assay [7], 0.202. Further, the composite z-score is -0.0761 in assay [8], 0.0434 in assay [9] and 0.737 in assay [10]. For the same molecule, the z-score in assay [4] is -1.9 (inactive).

In the case of `C[C@@H]1NC(=O)[C@@]23C(=O)N[C@@H](Cc4ccccc4)C2[C@H](C)[C@@]2(C)O[C@H]2C3/C=C/C/C=C\CNC(=O)[C@@H]2CCCN2C1=O` (stereo not given in full), the composite z-score was 0.685 in [1]; -0.33 in assay [2]; -0.339 in assay [3]; 0.0528 in [5]; -0.438 in [6]; -0.0154 in [7]. In addition, the composite z-score in assay [8] was -0.165; in assay [9], 0.0077; in [10], 1.35. In addition, the z-score in assay [4] is -0.0139 (inactive).
